Source: PubChem BioAssay (NCATS)
Inconclusive results are not listed. Calls of active or inactive are those of the source. Calls follow the shape of the dose curve; as a rule, active = well fitted curve in the direction sought with a large enough effect; inconclusive = small, poorly fitted or top-dose-only effect, or another doubt; inactive = no such curve, though single readings can be large; an effect the other way counts as inactive or inconclusive.

Key:
[1] = qHTS of pediatric cancer cell lines to identify multiple opportunities for drug repurposing: Primary screen for SJ-GBM2 cells (AID 1347091); also: potency is read from the fitted curve at half-maximal effect;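 as to activity change, negative = cytotoxic: plate controls were DMSO neutral control for no effect and bortezomib for full effect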
Method in brief: (§1)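 Cell viability, CellTiter-Glo luminescence; 500-1,000 cells/well, 8- or 11-point titration, 48 h compound exposure at 37 degrees C, 5% CO2. Controls: DMSO neutral, bortezomib 2.3 µM final as positive.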

[2] = qHTS of pediatric cancer cell lines to identify multiple opportunities for drug repurposing: Primary screen for A673 cells (AID 1347092); also: nearly all actives have a fitted effect of over 45% in size; also: potency is read from the fitted curve at half-maximal effect; as to activity change, negative = cytotoxic: % is scaled to controls: 0 for no effect and ±100 for the full control effect
Method in brief: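 Titration-based qHTS on A673 cells: MIPE compounds spanned 11 points (0.78 nM to 46 µM final), NPC compounds 8 points (0.59 nM to 46 µM final). Viability after 48 h was measured by ATP luminescence.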

[3] = qHTS of pediatric cancer cell lines to identify multiple opportunities for drug repurposing: Primary screen for SK-N-MC cells (AID 1347093); also: potency is read from the fitted curve at half-maximal effect;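 as to activity change, negative = cytotoxic: series mostly up to about 46 µM; plate controls were DMSO neutral control for no effect and bortezomib for full effect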
Method in brief: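 Metabolically active cells were quantified by ATP-dependent luminescence (CellTiter-Glo, 15 min at room temperature) following 48 h treatment. Cells had been plated at 500-1,000 per well and settled for 5 h beforehand.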

[4] = qHTS of pediatric cancer cell lines to identify multiple opportunities for drug repurposing: Primary screen for BT-37 cells (AID 1347094); also: potency is read from the fitted curve at half-maximal effect;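 as to activity change, negative = cytotoxic: series mostly up to about 57 µM; plate controls were DMSO for no effect and bortezomib for full effect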
Method in brief: (§2)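 Plated cells (500-1,000 per well, growth media) were allowed to settle for 5 hours, treated with compound dilutions for 48 hours, then lysed with CellTiter-Glo for 15 min at room temperature before luminescence reading.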

[5] = qHTS of pediatric cancer cell lines to identify multiple opportunities for drug repurposing: Primary screen for NB-EBc1 cells (AID 1347095); also: potency is read from the fitted curve at half-maximal effect;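 as to activity change, negative = cytotoxic: plate controls were DMSO neutral control for no effect and bortezomib for full effect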
Method in brief: as §2

[6] = qHTS of pediatric cancer cell lines to identify multiple opportunities for drug repurposing: Primary screen for U-2 OS cells (AID 1347096); also: nearly all actives have a fitted effect of over 50% in size; also: potency is read from the fitted curve at half-maximal effect;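 as to activity change, negative = cytotoxic: plate controls were DMSO wells for no effect and bortezomib positive control wells for full effect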
Method in brief: (§3)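 Cells (500-1,000/well) rested 5 h, then received compounds for 48 h; metabolically active cells were measured by CellTiter-Glo luminescence. Final concentrations spanned up to 46 µM (MIPE, 11-point) or 0.59 nM-46 µM (NPC, 8-point) in primary screens, 11-point in follow-ups.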

[7] = qHTS of pediatric cancer cell lines to identify multiple opportunities for drug repurposing: Primary screen for Saos-2 cells (AID 1347097); also: nearly all actives have a fitted effect of over 40% in size; also: potency is read from the fitted curve at half-maximal effect; as to activity change, negative = cytotoxic: % is scaled to controls: 0 for no effect and ±100 for the full control effect
Method in brief: as §2

[8] = qHTS of pediatric cancer cell lines to identify multiple opportunities for drug repurposing: Primary screen for SK-N-SH cells (AID 1347098); also: nearly all actives have a fitted effect of over 65% in size; also: potency is read from the fitted curve at half-maximal effect; as to activity change, negative = cytotoxic: % is scaled to controls: 0 for no effect and ±100 for the full control effect
Method in brief: as §3

[9] = qHTS of pediatric cancer cell lines to identify multiple opportunities for drug repurposing: Primary screen for NB1643 cells (AID 1347099); also: nearly all actives have a fitted effect of over 50% in size; also: potency is read from the fitted curve at half-maximal effect;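 as to activity change, negative = cytotoxic: plate controls were DMSO neutral control for no effect and bortezomib positive control for full effect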
Method in brief: as §2

[10] = qHTS of pediatric cancer cell lines to identify multiple opportunities for drug repurposing: Primary screen for DAOY cells (AID 1347090);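 also: series mostly up to about 46 µM; plate controls were DMSO for no effect and bortezomib for full effect; nearly all actives have a fitted effect of over 55% in size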
Method in brief: as §1

c1ccc(CN(CC2=NCCN2)c2ccccc2)cc1
inactive: Potency [1] | Potency [2] | Potency [3] | Potency [4] | Potency [5] | Potency [6] | Potency [7] | Potency [8] | Potency [9]

COCCOC(=O)C1=C(C)NC(C)=C(C(=O)OC/C=C/c2ccccc2)C1c1cccc([N+](=O)[O-])c1 (stereo unspecified)
inactive: Potency [10] | Potency [9]

CN(C)CCN(Cc1ccccc1)c1ccccn1
inactive: Potency [1] | Potency [2] | Potency [4] | Potency [5] | Potency [6] | Potency [7] | Potency [8] | Potency [9]

CN1CCCCC1CCN1c2ccccc2Sc2ccc(S(C)=O)cc21 (stereo unspecified)
inactive: Potency [1] | Potency [2] | Potency [3] | Potency [4] | Potency [5] | Potency [6] | Potency [7] | Potency [9]

Nc1ccc(S(=O)(=O)Nc2ccc(Cl)nn2)cc1
inactive: Potency [1] | Potency [2] | Potency [3] | Potency [4] | Potency [5] | Potency [6] | Potency [7] | Potency [8] | Potency [9]

O=C1O[C@H](CO)[C@@H](O)[C@H](O)[C@H]1O
inactive: Potency [1] | Potency [2] | Potency [3] | Potency [4] | Potency [5] | Potency [6] | Potency [8] | Potency [9]

c1ccc2c(CC3=NCCN3)cccc2c1
inactive: Potency [1] | Potency [2] | Potency [4] | Potency [5] | Potency [6] | Potency [8] | Potency [9]

NC(N)=NCCC[C@H](N)C(=O)O
inactive: activity change, negative = cytotoxic [1] 11.2% [at 4.84 µM] | activity change, negative = cytotoxic [2] 0.848% [at 4.84 µM] | activity change, negative = cytotoxic [3] -27.1% [at 4.84 µM] | activity change, negative = cytotoxic [4] 4.21% [at 6.03 µM] | activity change, negative = cytotoxic [5] 12% [at 4.84 µM] | activity change, negative = cytotoxic [6] 2.69% [at 4.84 µM] | activity change, negative = cytotoxic [8] -0.158% [at 6 µM] | activity change, negative = cytotoxic [9] 7.96% [at 4.84 µM]

Cc1c(Cl)cccc1Nc1ccccc1C(=O)O
inactive: Potency [1] | Potency [2] | Potency [4] | Potency [6] | Potency [8]
active: Potency [3] 18.8 µM

CC[N+](CC)(CC)CCOc1ccc(/C=C/c2ccccc2)cc1
inactive: Potency [6]
active: Potency [2] 2.66 µM | Potency [3] 5.96 µM | Potency [7] 23.7 µM | Potency [9] 13.3 µM

COc1cc2[nH]c(=O)[nH]c(=O)c2cc1OC
inactive: Potency [1] | Potency [2] | Potency [3] | Potency [5] | Potency [6] | Potency [8] | Potency [9]

Nc1nc2c(ncn2CCC(CO)CO)c(=O)[nH]1
inactive: Potency [1] | Potency [2] | Potency [3] | Potency [5] | Potency [6] | Potency [7] | Potency [8] | Potency [9]

OCCN1CCN(CCCN2c3ccccc3Sc3ccc(Cl)cc32)CC1
active: Potency [1] 21.1 µM | Potency [2] 21.1 µM | Potency [7] 11.9 µM | Potency [8] 8.64 µM
inactive: Potency [6]

O=C1Nc2ccc(Cl)cc2[C@@](C#CC2CC2)(C(F)(F)F)O1
inactive: Potency [6]

O=c1[nH]c(=O)c2[nH]c(=O)[nH]c2[nH]1
inactive: activity change, negative = cytotoxic [1] 1.34% [at 9.22 µM] | activity change, negative = cytotoxic [2] -14.8% [at 9.22 µM] | activity change, negative = cytotoxic [4] 0.299% [at 11.5 µM] | activity change, negative = cytotoxic [5] -4.54% [at 9.22 µM] | activity change, negative = cytotoxic [6] -0.365% [at 9.22 µM] | activity change, negative = cytotoxic [8] 13.8% [at 11.4 µM] | activity change, negative = cytotoxic [9] -5.19% [at 9.22 µM]

COC(=O)C1=C(C)NC(C)=C(C(=O)OC)C1c1ccccc1[N+](=O)[O-]
inactive: Potency [1] | Potency [2] | Potency [4] | Potency [6] | Potency [7] | Potency [9]
active: Potency [8] 21.7 µM

CNCCCC1c2ccccc2C=Cc2ccccc21
active: Potency [3] 11.9 µM
inactive: Potency [5] | Potency [9]

O=C(O)Cc1sc(-c2ccccc2)nc1-c1ccc(Cl)cc1
inactive: Potency [1] | Potency [2] | Potency [3] | Potency [4] | Potency [5] | Potency [6] | Potency [8] | Potency [9]

CCN(CC)CCCC(C)Nc1c2ccc(Cl)cc2nc2ccc(OC)cc12 (stereo unspecified)
active: Potency [2] 21.1 µM | Potency [4] 27.6 µM | Potency [5] 15 µM | Potency [8] 5.45 µM
inactive: Potency [6]

CC(=O)O[C@@]12CO[C@@H]1C[C@H](O)[C@@]1(C)C(=O)[C@H](O)C3=C(C)[C@@H](OC(=O)[C@H](O)[C@@H](NC(=O)OC(C)(C)C)c4ccccc4)C[C@@](O)([C@@H](OC(=O)c4ccccc4)[C@H]21)C3(C)C
active: Potency [2] 0.001 µM | Potency [3] 0.001 µM
inactive: Potency [6]

CN(C)CCCN1c2ccccc2Sc2ccc(Cl)cc21
inactive: Potency [6]
active: Potency [2] 21.1 µM | Potency [8] 6.12 µM

C[C@](N)(Cc1ccc(O)cc1)C(=O)O
active: Potency [3] 0.001 µM
inactive: activity change, negative = cytotoxic [1] 11.8% [at 4.84 µM] | activity change, negative = cytotoxic [5] 16.2% [at 4.84 µM] | activity change, negative = cytotoxic [6] 7.56% [at 4.84 µM] | activity change, negative = cytotoxic [7] -22.2% [at 4.84 µM] | activity change, negative = cytotoxic [8] -0.998% [at 6 µM]

C[C@@H]1C[C@H]2[C@@H]3C[C@H](F)C4=CC(=O)C=C[C@]4(C)[C@@]3(F)[C@@H](O)C[C@]2(C)[C@@]1(O)C(=O)CO
inactive: Potency [1] | Potency [2] | Potency [3] | Potency [5] | Potency [6] | Potency [7] | Potency [8] | Potency [9]

NS(=O)(=O)c1cc2c(cc1C(F)(F)F)NC(Cc1ccccc1)NS2(=O)=O (stereo unspecified)
inactive: Potency [1] | Potency [2] | Potency [3] | Potency [4] | Potency [5] | Potency [6] | Potency [8] | Potency [9]

NCC(=O)CCC(=O)O
inactive: Potency [1] | Potency [2] | Potency [3] | Potency [4] | Potency [5] | Potency [6] | Potency [8] | Potency [9]

COc1cc(C)c(Cc2cnc(N)nc2N)cc1OC
inactive: Potency [1] | Potency [2] | Potency [4] | Potency [5] | Potency [6] | Potency [8]
active: Potency [3] 11.9 µM

Cc1c(O)cccc1C(=O)N[C@@H](CSc1ccccc1)[C@H](O)CN1C[C@H]2CCCC[C@H]2C[C@H]1C(=O)NC(C)(C)C
active: Potency [1] 21.1 µM | Potency [3] 26.6 µM | Potency [6] 21.1 µM | Potency [7] 26.6 µM

COc1ccc2c(c1)C(=O)N(CCc1ccc(S(=O)(=O)NC(=O)NC3CCCCC3)cc1)C(=O)C2(C)C
inactive: Potency [1] | Potency [2] | Potency [5] | Potency [6] | Potency [7] | Potency [8] | Potency [9]

CCCCC/C(C=O)=C\c1ccccc1
inactive: Potency [1] | Potency [2] | Potency [3] | Potency [4] | Potency [5] | Potency [6] | Potency [8] | Potency [9]
active: Potency [7] 53.1 µM

CNC(=O)Oc1ccc2c(c1)[C@]1(C)CCN(C)[C@@H]1N2C
inactive: Potency [1] | Potency [2] | Potency [3] | Potency [5] | Potency [6] | Potency [8] | Potency [9]

NC1[C@H]2CN(c3nc4c(cc3F)c(=O)c(C(=O)O)cn4-c3ccc(F)cc3F)C[C@@H]12 (stereo partly specified)
inactive: Potency [1] | Potency [3] | Potency [5] | Potency [6] | Potency [7]
active: Potency [2] 13.3 µM

CNCCC(Oc1ccc(C(F)(F)F)cc1)c1ccccc1 (stereo unspecified)
inactive: Potency [5] | Potency [6]

Cc1ccc2nc(N)[nH]c(=O)c2c1Sc1ccncc1
inactive: Potency [6] | Potency [8] | Potency [9]
active: Potency [3] 0.944 µM | Potency [7] 13.3 µM

CC1(C)S[C@@H]2[C@H](NC(=O)Cc3ccccc3)C(=O)N2[C@H]1C(=O)O (tested in a mixture with another compound)
inactive: Potency [1] | Potency [2] | Potency [3] | Potency [4] | Potency [5] | Potency [6] | Potency [8] | Potency [9]

CC(O)COc1ccccc1 (stereo unspecified)
inactive: Potency [1] | Potency [2] | Potency [5] | Potency [6] | Potency [8]

NC1CCN(c2cccc(Cl)n2)CC1
inactive: Potency [1] | Potency [2] | Potency [3] | Potency [5] | Potency [6] | Potency [7] | Potency [8] | Potency [9]

C[C@]12CC[C@@H]3c4ccc(O)cc4CC[C@H]3[C@@H]1CC[C@@H]2OC(=O)CCC1CCCC1
inactive: Potency [2] | Potency [3] | Potency [8] | Potency [9]

[O-][n+]1cccc(CO)c1
inactive: Potency [1] | Potency [2] | Potency [3] | Potency [5] | Potency [6] | Potency [7] | Potency [8] | Potency [9]

CCN(CC)CCNC(=O)c1c(C)[nH]c(/C=C2\C(=O)Nc3ccc(F)cc32)c1C
inactive: Potency [8]
active: Potency [1] 11.9 µM | Potency [2] 10.6 µM | Potency [3] 2.37 µM | Potency [4] 17.4 µM | Potency [6] 21.1 µM | Potency [7] 21.1 µM

CC(CN1c2ccccc2Sc2ccccc21)N(C)C (stereo unspecified)
inactive: Potency [1] | Potency [2] | Potency [3] | Potency [4] | Potency [5] | Potency [6] | Potency [9]

Cc1ccc(C(C)C)cc2c(C)ccc1-2
inactive: Potency [1] | Potency [2] | Potency [3] | Potency [4] | Potency [5] | Potency [6] | Potency [8] | Potency [9]

CN1CCN(C2Cc3ccccc3Sc3ccc(Cl)cc32)CC1 (stereo unspecified)
active: Potency [3] 21.1 µM | Potency [8] 21.7 µM
